Data from the supplement of paper PMC12632987.

T1: USP38, Q8NB14
T1 chain: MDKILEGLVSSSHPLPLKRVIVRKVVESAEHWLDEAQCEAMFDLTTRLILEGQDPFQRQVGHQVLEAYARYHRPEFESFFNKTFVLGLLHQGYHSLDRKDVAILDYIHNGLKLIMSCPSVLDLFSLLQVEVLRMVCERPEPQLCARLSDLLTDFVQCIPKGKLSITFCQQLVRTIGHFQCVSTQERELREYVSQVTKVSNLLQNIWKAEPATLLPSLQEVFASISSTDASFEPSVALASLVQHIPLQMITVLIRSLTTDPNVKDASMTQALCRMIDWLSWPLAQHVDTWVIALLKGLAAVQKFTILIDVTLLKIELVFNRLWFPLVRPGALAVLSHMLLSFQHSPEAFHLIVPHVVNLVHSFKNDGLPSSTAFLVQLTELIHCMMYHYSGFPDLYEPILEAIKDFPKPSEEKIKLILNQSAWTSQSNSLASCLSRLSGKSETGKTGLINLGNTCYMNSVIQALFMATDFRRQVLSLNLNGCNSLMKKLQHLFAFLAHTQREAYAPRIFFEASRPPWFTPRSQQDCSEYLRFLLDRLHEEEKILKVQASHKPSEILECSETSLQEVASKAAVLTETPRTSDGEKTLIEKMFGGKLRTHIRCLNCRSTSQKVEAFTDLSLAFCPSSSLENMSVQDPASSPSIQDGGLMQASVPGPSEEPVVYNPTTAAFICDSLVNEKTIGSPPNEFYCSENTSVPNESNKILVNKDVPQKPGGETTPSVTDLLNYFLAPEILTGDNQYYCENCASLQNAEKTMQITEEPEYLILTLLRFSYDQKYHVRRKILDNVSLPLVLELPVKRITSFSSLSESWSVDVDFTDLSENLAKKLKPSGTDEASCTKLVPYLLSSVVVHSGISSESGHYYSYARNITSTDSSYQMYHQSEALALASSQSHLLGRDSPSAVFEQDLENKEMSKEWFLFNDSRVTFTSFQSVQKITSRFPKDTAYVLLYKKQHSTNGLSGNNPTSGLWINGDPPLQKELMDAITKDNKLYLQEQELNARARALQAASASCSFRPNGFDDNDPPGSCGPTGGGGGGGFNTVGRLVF

B1: usp_38_diff_out_15_17_144 (protein)
chain: DPESEALYREALRANIASVFDEAAAIAAKRAARAEAEGNAELAAALRRLRDLLEHRDETPLADIAAAARELAALAEEAGDYRTAAIAGGVAAAAEELAEL
B2: usp_38_diff_out_15_85_151 (protein)
chain: SPEELKKKIEEKLEEARRLLEEARRLLADPNAPLEEIRKVLDEAARALGEAEHLARELRKLSPEYREEVEKYLKELDELVDELEALAREAFLREAEAQEA
B3: usp_38_diff_out_14_75_132 (protein)
chain: SEKEELEKRLEELEKRLEELEKEGKLTGRLVVELGGVLHVAREAIEAGKLETAKKLLEIAEQALEDPERAREILRENEDFIVDTYKELALEEIEKEEAER
B4: usp_38_diff_out_14_75_129 (protein)
chain: SEREKLEERLEAAEARLAALVAAGVISGRTEVKLGAVLHVARLAIEQGDLETAEKLLEIVEKALADPANADKILDENEDFIVSTYKELALRELEEEEKKR
B5: usp_38_diff_out_14_54_125 (protein)
chain: MEELEKLLKEAEKALKEAEKALAAAEALLEAGGPLAEIRALLDAAARAIGAAGEALRKARALATDPEVKKKLEELRKRADELVDRYNELARRALEREAAA
B6: usp_38_diff_out_14_54_126 (protein)
chain: SERLRRLLEEARRKLAEAERYLEEAEKALEEGAPLEEIERLLDEAARALGAAARALREAATLATDPESRAELEELRARADELTDRYTELAREAFLRRLEE
B7: usp_38_diff_out_15_85_147 (protein)
chain: ALEELRRELEEAIREARRLLEEARKLLAEKTPEALKAAREALDRAAEHLGRAAELLRELRRAGADPAELARLQAELDELVDEYEKLALELFEKEIELQEA
B8: usp_38_diff_out_15_85_149 (protein)
chain: KIEELKKQLQAAIDEAEALLAEAEALLKKGTPEALEAARKALDAAAKAIGQADQLLRELRKAGADKEELEAYQKRLDALTDRYEALARELFEKEMELQEK
B9: usp_38_diff_out_15_114_140 (protein)
chain: SAEEEAAEELRQREIAAGRDVARDLLAELRELKKRGRLTPAREERLLLGLEGLARLAIELGDEELARLVLEALDAFAEISDPETQARARALRAELEAAMA
B10: usp_38_diff_out_14_75_133 (protein)
chain: SEREELEKRLEELRARLAALVAAGVISGRLEVELGAVLYTAELAIEAGKLEEAKKLLDIAEAALDDPANAKAILDANEDFIVSTYKELELERIEREEEEE
B11: usp_38_diff_out_14_75_131 (protein)
chain: SEREELERRLEELRARLAALEAAGVITGRKVVKLGGALHVAELAIRAGRLEEARKILDIVEEALDDPERADEILDENEDFIVDTYKELALAEIEAEEAAR
B12: usp_38_diff_out_14_75_137 (protein)
chain: SRKEELRERLAEARARLDALVAEGRITGRLEVELRGILHIAEEAIEAGRLEEAERLLDIAERALDDPANARAIIRANEDFIVSTAKKLDLERIEEEEERR
B13: usp_38_diff_out_15_85_153 (protein)
chain: SPEEIKKEIEREIEEAERLIEEARRLLEDPEAPLEEVREVLDEAARHLGRAQHLARELRRLSPEYREFVKEAEKRLDELVDELEELAREAHLREAEELEA
B14: usp_38_diff_out_14_75_138 (protein)
chain: SREEELRKRLEEAEARLAELVAQGKITGRKEVELRGILHIAREAIEAGRLEEAEKLLDIAEEALENPEKAKEIIDENEDFIVSTAKELALREIEEEEKRR
B15: usp_38_diff_out_14_54_124 (protein)
chain: MEELERLLEEAERALREAEEALERAERLLEEGGPLEEIRRELDRAARAIGRLGEALRRARALATDPEVKKRLEELEKKADELVDRYNELARRALEMEAER
B16: usp_38_diff_out_15_114_143 (protein)
chain: SEEEEAEEELRRLEIEEGLRVAEELLAELEELRKRGRLTPAREERLLLGLEGLAILAIELGDEELARRVLEALRALAEISSPETRARAEALAAELEAAMA
B17: usp_38_diff_out_14_2_98 (protein)
chain: AEEELKKATEETLKVLDEAIKKAKELKERVKKDPSLAEEAREELFKAWDKAADAVGELAKLMEEHRELRELNKKAVEEVNKKLTELTEELLEALELAAEA
B18: usp_38_diff_out_14_75_134 (protein)
chain: SEKEELEERLAALEARLEALVAEGVISGRLEVELGAVLHTARLAIEAGRLEEARRLLDIAEEALADPARAREILRANEDFIVSTHLRLELERLAAEEAAR
B19: usp_38_diff_out_14_75_130 (protein)
chain: SMKEELEKRLEELEERLKELEEKGVLTGRTVVELGGVLYVARLAIEAGDLETAEKLLEIAEKALEDPENAKEILDENEDFIVSTHIELELRRIEEEEAAR
B20: usp_38_diff_out_15_85_152 (protein)
chain: SPEEIKKEIKKEIEKAKELIKEAKKLLKDPNAKLEEIRKVLDEAAKALGKAEYLARELRKLSPEYREEVKEYLKELDELVDELEKLEREAFLRMAEEQEA
B21: usp_38_diff_out_14_54_123 (protein)
chain: SEELEELLEEARRALEEARRALREAERLLREGGPLEEVREALDRAARAIGRLGEALRRARALATDPEVLKELERLEKEADELVDRYTELARRALEMEAER
B22: usp_38_diff_out_15_114_139 (protein)
chain: SEEEEAEEELRKLEIEQGKKVAEDLLAELERLAKEGRLTPAREERLLLGLKGLAKLAIELKDKELAELVLKALEAFAKISSPEHRKEAEKLAKELKEAMA
B23: usp_38_diff_out_14_54_127 (protein)
chain: DEEIKRLLEEARKYLEEAKKALAELKELVAAGAAPEEVFAAYDKAADAIAKAGEAIRRLMRLSTDPEVRKEAREIQEEADKLVDEMTEAVTAAQEKAAEA
B24: usp_38_diff_out_14_75_135 (protein)
chain: SEREELERRLEELEERLARLVAEGVISGRTEVKLGAVLHVARLAIEEGRLEEARKLLEIVERALADPERADEILEENEDFIVSTYLELELRRLAEEEAKR
B25: usp_38_diff_out_15_114_142 (protein)
chain: SAEEEAEEELRELEIKAGKDVAEELLEELKELRKRGRLTPAREERLLLGLRGLAILAIELKNKELAELVLEALEEFAKISDPETRAEAEKLAAELKKAMA
B26: usp_38_diff_out_14_2_99 (protein)
chain: AKEELEKATKETLKVLKEAIKKAKELLKEVKKDPSKAEEATKKLFEEWDKAADAVGKLAKLIEEHKEERKLNKEAIEKVNKELTELTKVTLEALEEAAKA
B27: usp_38_diff_out_14_54_128 (protein)
chain: DEEIERLLEEARKKLEELKKLKEELKKLVKAGASMEEIFAAYDKAADAAAAAGEAIRRLRKLSTDPEVKEEARKLEEEVNKLLDEVTELVTEALERAAER
B28: usp_38_diff_out_15_85_150 (protein)
chain: TPEELKAEIEREIEEAERLLERAEELLRDPEAPLEEIRRVLDEAAEALGRADHLARELRRLSPEYRAYVEEVLKRLDELVDRLEELAREAFLREADELEA
B29: usp_38_diff_out_14_75_136 (protein)
chain: SEREELRARLAAARARLDALVAAGVISGRLEVELGAVLHVAALAIEAGDLETARRLLDIVEAALADPARAREILRAAEDFIVDAYKRLELRRIEEEEEER
B30: usp_38_diff_out_15_17_145 (protein)
chain: DEEARRLELEAERAAMDAVIADARATLTRLAAKAKAAGWAEVAAEYEAAIAALDAGDLEAAAEHLERAARLLWDKNPRDATIAGGLAYALRRKVELDRLE
B31: usp_38_diff_out_15_114_141 (protein)
chain: SAEEEAAAELREREVAAGLAVARDLLAELEELARRGRLTPAREERLLLGLRGLARLAIELGDRELAEEVLRALDAFAAIASPELRAEAEALRAELEAAMA
B32: usp_38_diff_out_15_42_146 (protein)
chain: SQLEEELRLIVEAMEAERDRVVADVATLPEAKLKRLARRNLEGAKGEAERTGDPVAAEIAALYEEGLANPATLKAKMQEAVRLTYDRAIAEVRRRMEEEA

Biological target: T1, USP38, Q8NB14
Experiment: median log2 fold change of GCK-ALFA target abundance (FLAG IP / Myc IP barcode read proportion) (log2 ratio); each designed protein is fused to an ALFA-tag nanobody in HEK293 cells to bring the named protein to FLAG-tagged glucokinase (GCK); Myc marks an untargeted standard; higher = target protein stabilised (more abundant)
Conditions: target protein: 3xFLAG-MCP-GCK-ALFA reporter; HEK293 landing pad (RPLP)
Procedure, shortened: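 HEK293 landing-pad cells received a recombined binder library fused to the ALFA nanobody and were induced with 2 μg mL^−1 doxycycline, then transfected with a plasmid encoding a FLAG-tagged target and a Myc-tagged standard. Lysates were collected after 48 h for anti-FLAG and anti-Myc immunoprecipitation, and the circular RNA barcodes were reverse transcribed, amplified and sequenced. Target abundance for each binder is the median log2 ratio of FLAG to Myc barcode read proportions. Barcodes had to reach a proportion of at least 10^−7 in both replicates, each binder needed at least 3 barcodes per replicate, a pseudocount of 10^−6 was applied, and the two replicates were pooled.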

Binder | median log2 fold change
B1 | 0.158
B2 | 0.0262
B3 | -0.63
B4 | 0.261
B5 | -0.00832
B6 | 0.0528
B7 | 0.0216
B8 | 0.113
B9 | 0.0749
B10 | 0.198
B11 | 0.103
B12 | 0.124
B13 | -0.141
B14 | 0.163
B15 | 0.191
B16 | -0.119

Binder | median log2 fold change
B17 | -0.576
B18 | 0.0715
B19 | -0.097
B20 | 0.113
B21 | 0.491
B22 | 0.292
B23 | 0.232
B24 | -0.475
B25 | 0.0926
B26 | -0.478
B27 | -0.492
B28 | 0.0224
B29 | 0.0109
B30 | -0.0496
B31 | 0.234
B32 | -0.607
